Assay results taken from PubChem BioAssay (NCATS).
“And” between values parts separate entries of the source, which are not always exact repeats. Equal values may be shown once. Results filed as inconclusive are left out. Where a call stands in place of a potency, no number is given. A number with no mark means an inactive call. The source made the active and inactive calls. The call rests on the fitted dose curve; in most records, active means well fitted curve in the direction sought with a large enough effect; inconclusive means small, poorly fitted or top-dose-only effect, or another doubt; inactive means no such curve, though single readings can be large; an effect the other way counts as inactive or inconclusive.

Key:
[1] = Viability qHTS for spleen associated tyrosine kinase inhibitor (SYKi) naive MV4-11 cells (AID 1963823); further: nearly all actives have a fitted effect of over 40% in size; further: potency means the concentration at half of the fitted maximal effect
In short: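 CellTiter-Glo luminescence, 10 min room-temperature incubation, gave viability. Cells: naive MV4-11 (500/well), treated 72 hr at 37 C, 5% CO2.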

[2] = Cellular viability qHTS for adrenocortical cancer (ACC) cell line SW-13 (AID 1963989); settings: SW-13 ACC cells viability, CellTiter-Glo, 48 h; activity (max response): active compounds read low;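 further: cells grown in serum-free medium with ITS supplement; nearly all actives have a fitted effect of over 65% in size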
In short: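 Viability was read as CellTiter-Glo luminescence after 48 h compound treatment (up to 46 uM final) of SW-13 cells grown serum-free; titration curves were fit with a four-parameter logistic model to give IC50 and efficacy.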

[3] = Cellular viability qHTS for adrenocortical cancer (ACC) cell line NCI-H295R (AID 1963990); further: nearly all actives have a fitted effect of over 60% in size; further: potency means the concentration at half of the fitted maximal effect
In short: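 CellTiter-Glo ATP luminescence, read 48 h after compound addition, measured viability of NCI-H295R adrenocortical cells grown serum-free with ITS. Final concentrations spanned up to 46 uM. Data normalized to DMSO and doxorubicin, fitted for IC50 and maximal response.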

[4] = Viability qHTS for spleen associated tyrosine kinase inhibitor (SYKi) drug resistant MV4-11 cells (AID 1963824); further: nearly all actives have a fitted effect of over 35% in size; further: potency means the concentration at half of the fitted maximal effect
In short: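 CellTiter-Glo luminescence, read 10 min after reagent addition, reports viability after a 72 hr compound exposure. Cells are an MV4-11 line made resistant to SYK inhibition, seeded at 500 per well onto compound-containing plates.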

Cc1ccc(S(=O)(=O)NC(=O)NC2CCCCCCC2)cc1
Potency [1]: inactive
activity (max response) [2]: 11.9%
Potency [3]: inactive

C[C@@H]1[C@H](O)[C@@H](C)/C=C/C=C/C=C/C=C/C=C/C=C/C=C/[C@H](O[C@@H]2O[C@H](C)[C@@H](O)[C@H](N)[C@@H]2O)C[C@@H]2O[C@](O)(C[C@@H](O)C[C@@H](O)[C@H](O)CC[C@@H](O)C[C@@H](O)CC(=O)O[C@H]1C)C[C@H](O)[C@H]2C(=O)O
Potency [1]: inactive
activity (max response) [2]: -9.6%
Potency [3]: inactive

O=C(O)CCn1c2c(c3ccccc31)C[C@H](NS(=O)(=O)c1ccc(F)cc1)CC2
Potency [1]: inactive
activity (max response) [2]: -2.29% and -2.36%
Potency [3]: inactive

CCCCN=C(N)NC(=N)N
Potency [1]: inactive
activity (max response) [2]: 17.9%
Potency [3]: inactive

Cc1cc(CCCOc2c(C)cc(-c3noc(C(F)(F)F)n3)cc2C)on1
Potency [1]: inactive
activity (max response) [2]: -14.2%
Potency [3]: inactive

C=C1CCC[C@]2(C)C=C3OC(=O)C(C)=C3C[C@@H]12
Potency [1]: inactive
activity (max response) [2]: -6.22%
Potency [3]: inactive

Cc1cc(C)c(S(=O)(=O)N(CCc2cccc(Br)c2)Cc2ccc(-c3cccc(S(C)(=O)=O)c3)cc2)c(C)c1
Potency [1]: inactive
activity (max response) [2]: -27.1%
Potency [3]: inactive

CC(=O)c1c(O)cc2cccc3c2c1CC(C)(O)O3 (stereo not given)
Potency [4]: inactive

CC(CCc1ccc2c(c1)OCO2)NN (stereo not given)
Potency [1]: inactive
activity (max response) [2]: 9.04%
Potency [3]: inactive

Cn1cc[nH]c1=S
Potency [1]: inactive
Potency [3]: inactive

CN1CCN(C(=O)[C@H]2[C@@H](C(=O)O)[C@H]3CC[C@@H]2O3)CC1
viability (% of control) [1]: 78.3% [at 9.25 µM]
activity change, negative = viability loss [3]: 2.26% [at 9.17 µM]

CCCCNc1ccc(C(=O)OCCOCCOCCOCCOCCOCCOCCOCCOCCOC)cc1
Potency [1]: 10.6 µM (active)
Potency [3]: inactive

CC(C(=O)O)c1ccc(/C=C2\CCCCC2=O)cc1 (stereo not given)
Potency [1]: inactive
Potency [3]: inactive

COC(=O)C1=C(C)NC(C)=C(C(=O)OC)C1c1ccccc1[N+](=O)[O-]
Potency [1]: 13.3 µM (active)
Potency [3]: 9.2 µM (active)

CC(C)(C)NCC(O)c1cc(O)cc(O)c1 (stereo not given)
Potency [1]: inactive
Potency [3]: 25.9 µM (active)

CCn1c(-c2nonc2N)nc2cncc(C(=O)N3CC[C@H](N)C3)c21
Potency [4]: 8.2 µM (active)

CCN(CC)CCc1nc(-c2ccccc2)no1
Potency [1]: inactive
Potency [3]: inactive

CCCOC(=O)c1ccc(N)cc1
Potency [1]: inactive
Potency [3]: inactive

CC(C)=CCC/C(C)=C/CO
Potency [1]: inactive
activity (max response) [2]: 10%
Potency [3]: inactive

CCCC(CCC)(C(=O)OCC)C(=O)OCC
Potency [1]: inactive
Potency [3]: inactive

CNC(=O)c1cccc(-c2ccc3c(N4CCOC[C@@H]4C)nc(N4CCOC[C@@H]4C)nc3n2)c1
Potency [1]: 164 nM (active) and 411 nM (active) and 132 nM (active)
Potency [3]: 0.794 µM (active)

Cc1c(-c2ccc(-c3ccccc3F)cc2)nc2ccc(F)cc2c1C(=O)O
Potency [1]: 0.148 µM (active)
Potency [3]: inactive

CCc1cc(S(=O)(=O)O)c2cc(C(C)C)cccc1-2
Potency [1]: inactive
Potency [3]: inactive

Cc1ccccc1CN1CCn2c1nc1c(c2=O)CN(Cc2ccccc2)CC1
Potency [4]: inactive

Cc1[nH]c(/C=C2\C(=O)Nc3ccc(F)cc32)c(C)c1C(=O)NCCN1CCCC1
Potency [1]: 51.7 nM (active) and 14.4 nM (active)
Potency [3]: 10.1 µM (active)

COc1ccc(NS(=O)(=O)c2ccc(N)cc2)nn1
Potency [1]: inactive
Potency [3]: inactive

CC#C[C@@H](CC(=O)O)c1ccc(OCc2cccc(-c3ccc(C(F)(F)F)cc3)c2)cc1
Potency [1]: 18.6 µM (active)
Potency [3]: 31.6 µM (active)

O=C(Nc1ccc(Cl)cc1)Nc1cccc(-c2cccc(N3CCCC3)n2)c1
Potency [4]: 14.6 µM (active)

C=C1C[C@H]2[C@@H]3C=C(C)C4=CC(=O)CC[C@]4(C)[C@H]3CC[C@]2(C)[C@@]1(OC(C)=O)C(C)=O
Potency [1]: 18.8 µM (active)
Potency [3]: inactive

CN1[C@@H]2CC(OC(=O)[C@H](CO)c3ccccc3)C[C@H]1[C@@H]1O[C@@H]12 (stereo not given in full)
Potency [1]: inactive
Potency [3]: inactive

O=C1CN(/N=C/c2ccc([N+](=O)[O-])o2)C(=O)N1
Potency [1]: inactive
activity (max response) [2]: -20.9%
Potency [3]: 18.4 µM (active)

O=C(NO)c1cnc(NC2(c3ccccc3)CC2)nc1
Potency [1]: 5.25 µM (active)
Potency [3]: 3.98 µM (active)

C#C[C@]1(OC(C)=O)CC[C@H]2[C@@H]3CCC4=C/C(=N/O)CC[C@@H]4[C@H]3CC[C@@]21CC
Potency [1]: 26.6 µM (active)
Potency [3]: 20.6 µM (active)

C=C1[C@H](OC(C)=O)[C@H]2[C@@H](OC(C)=O)[C@](C)(OC(C)=O)C[C@]2(OC(C)=O)C(=O)[C@H](C)/C=C/C(C)(C)C(=O)[C@H](OC(=O)C(C)CC)[C@H]1OC(C)=O (stereo not given in full)
Potency [4]: inactive

CC(C)S(=O)(=O)NC[C@H](C)c1ccc(NC(=O)c2cc(F)cc(F)c2)cc1
Potency [4]: 14.6 µM (active)

COc1ccc2cc1Oc1ccc(cc1)C[C@H]1c3c(cc4c(c3Oc3cc5c(cc3OC)CCN(C)[C@@H]5C2)OCO4)CCN1C
Potency [1]: 11.9 µM (active)
Potency [3]: 18.4 µM (active)

CN(C)CC/C=C1\c2ccccc2Sc2ccc(Cl)cc21
Potency [4]: 15 µM (active)

Fc1ccc(C(c2ccc(F)cc2)N2CCN(C/C=C/c3ccccc3)CC2)cc1
Potency [4]: 21.1 µM (active)

O=C(Nc1ncc(SCCN2CCCC2)s1)[C@]1(c2ccc(S(=O)(=O)C3CC3)cc2)C[C@H]1C1CCCCC1
Potency [1]: 7.42 µM (active)
Potency [3]: 7.08 µM (active)
